The nature of experiment [1]: BSK_hDFCGF_SRB: Viability Assessment in the BioMAP Diversity Plus: hDFCGF Assay (AID 2283061).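 Further: cells exposed to compound for 24 h before the read.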 As to conditions: primary human foreskin fibroblasts. An outline of the steps:
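SRB-based viability read on primary human skin fibroblasts at 24 h: TCA fixation, 0.1% dye, 560 nm. Gain or loss of signal is fitted against the DMSO negative control.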

Read-out in experiment [2]: TIMP metallopeptidase inhibitor 1 (TIMP1), TIMP1 (gene 7076)
Description: BSK_hDFCGF_TIMP1: BioMAP Diversity Plus: hDFCGF Assay for TIMP metallopeptidase inhibitor 1 (TIMP1) Biomarker Activity (AID 2283062). Particulars: primary human foreskin fibroblasts; actives raise or lower the signal. An outline of the steps: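 Bidirectional curve fitting against DMSO baseline yielded this endpoint, based on ELISA detection of TIMP-1 in primary human foreskin fibroblasts exposed to compound for 24 h.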

Read-out in experiment [3]: Monokine induced gamma interferon (MIG), CXCL9 (gene 4283)
Nature of the experiment: BSK_hDFCGF_MIG: BioMAP Diversity Plus: hDFCGF Assay for Monokine induced gamma interferon (MIG) Biomarker Activity (AID 2283063). As to conditions: primary human foreskin fibroblasts; actives raise or lower the signal. An outline of the steps: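 Endpoint derived by bidirectional fitting relative to DMSO; MIG quantified via ELISA in primary human foreskin fibroblasts harvested 24 h after dosing.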

Read-out in experiment [4]: Matrix Metallopeptidase 1 (MMP1), MMP1 (gene 4312)
Nature of the experiment: BSK_hDFCGF_MMP1: BioMAP Diversity Plus: hDFCGF Assay for Matrix Metallopeptidase 1 (MMP1) Biomarker Activity (AID 2283064). Particulars: primary human foreskin fibroblasts; actives raise or lower the signal. An outline of the steps:
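Primary human foreskin fibroblasts in the hDFCGF system were dosed with test chemical, and MMP1 was measured by ELISA 24 h later. Values come from bidirectional curve fitting against the DMSO baseline.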

Read-out in experiment [5]: Vascular cell adhesion molecule 1 (VCAM1), VCAM1 (gene 7412)
Description: BSK_hDFCGF_VCAM1: BioMAP Diversity Plus: hDFCGF Assay for Vascular cell adhesion molecule 1 (VCAM1) Biomarker Activity (AID 2283065).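 On AC50: VCAM-1 protein level quantified by ELISA after 24 h chemical exposure.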 As to conditions: primary human foreskin fibroblasts; actives raise or lower the signal. An outline of the steps:
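Measured after 24 h chemical treatment of primary human skin fibroblasts, VCAM-1 was detected by ELISA and concentration-response analysed in both directions versus DMSO vehicle.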

Read-out in experiment [6]: Plasminogen activator inhibitor-1 (PAI1), SERPINE1 (gene 5054)
Nature of the experiment: BSK_hDFCGF_PAI1: BioMAP Diversity Plus: hDFCGF Assay for Plasminogen activator inhibitor-1 (PAI1) Biomarker Activity (AID 2283066). Particulars: primary human foreskin fibroblasts; actives raise or lower the signal. An outline of the steps: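 Human foreskin fibroblast primary cells, 24 h chemical exposure; PAI-1 measured by ELISA. Bidirectional fitting relative to DMSO; parallel cultures stained with SRB for total protein to flag overt cytotoxicity.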

Read-out in experiment [7]: Intercellular Adhesion Molecule 1 (ICAM1), ICAM1 (gene 3383)
Description: BSK_KF3CT_ICAM1: BioMAP Diversity Plus: KF3CT Assay for Intercellular Adhesion Molecule 1 (ICAM1) Biomarker Activity (AID 2283067). As to conditions: primary human keratinocytes with fibroblasts; actives raise or lower the signal. An outline of the steps:
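Bidirectional curve fitting against a DMSO baseline was applied to ICAM-1 ELISA signal from primary human skin co-cultures harvested 24 h after treatment, with SRB staining of parallel wells for overt cytotoxicity.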

Read-out in experiment [8]: Interferon-gamma inducible Protein 10 (IP10), CXCL10 (gene 3627)
Description: BSK_KF3CT_IP10: BioMAP Diversity Plus: KF3CT Assay for Interferon-gamma inducible Protein 10 (IP10) Biomarker Activity (AID 2283068). As to conditions: primary human keratinocytes with fibroblasts; actives raise or lower the signal. An outline of the steps: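 Human keratinocyte plus foreskin fibroblast primary co-culture exposed to test chemical for 24 h; IP-10 measured by ELISA. Concentration-response fitted bidirectionally against DMSO control as baseline.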

A short description of experiment [9]: BSK_KF3CT_SRB: Viability Assessment in the BioMAP Diversity Plus: KF3CT Assay (AID 2283069).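 Further: total protein by sulforhodamine B staining as a cytotoxicity measure; read 24 h after compound addition.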 Particulars: primary human keratinocytes with fibroblasts. An outline of the steps:
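Human primary keratinocyte plus foreskin fibroblast co-culture exposed to chemicals for 24 h. Total protein measured by 0.1% sulforhodamine B staining after 10% TCA fixation, read at 560 nm; bidirectional fitting versus DMSO baseline.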

Read-out in experiment [10]: Interleukin-1 alpha (IL1a), IL1A (gene 3552)
Nature of the experiment: BSK_KF3CT_IL1a: BioMAP Diversity Plus: KF3CT Assay for Interleukin-1 alpha (IL1a) Biomarker Activity (AID 2283070). As to conditions: primary human keratinocytes with fibroblasts; actives raise or lower the signal. An outline of the steps:
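Human keratinocyte plus foreskin fibroblast primary co-culture, sampled 24 h after chemical dosing. IL-1a measured by ELISA; responses fitted bidirectionally against DMSO baseline (negative control), so gain or loss of signal both count.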

Read-out in experiment [11]: TIMP metallopeptidase inhibitor 2 (TIMP2), TIMP2 (gene 7077)
Nature of the experiment: BSK_KF3CT_TIMP2: BioMAP Diversity Plus: KF3CT Assay for TIMP metallopeptidase inhibitor 2 (TIMP2) Biomarker Activity (AID 2283071). As to conditions: primary human keratinocytes with fibroblasts; actives raise or lower the signal. An outline of the steps:
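Co-culture of human primary keratinocytes and foreskin fibroblasts, measured 24 h after chemical dosing. TIMP-2 quantified by ELISA and fitted in both directions relative to DMSO. Cytotoxicity checked in parallel cultures by SRB total-protein staining.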

Read-out in experiment [12]: Transforming growth factor beta 1 (TGFb1), TGFB1 (gene 7040)
Nature of the experiment: BSK_KF3CT_TGFb1: BioMAP Diversity Plus: KF3CT Assay for Transforming growth factor beta 1 (TGFb1) Biomarker Activity (AID 2283072). As to conditions: primary human keratinocytes with fibroblasts; actives raise or lower the signal. An outline of the steps: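 Human keratinocyte/foreskin fibroblast co-culture; TGF-b1 measured by ELISA 24 h after dosing, fitted bidirectionally versus DMSO. Cytotoxicity checked in parallel cultures by total protein (SRB staining, 560 nm).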

Read-out in experiment [13]: C-C motif chemokine 2 (Homo sapiens) (UniProt P13500)
Nature of the experiment: BSK_KF3CT_MCP1: BioMAP Diversity Plus: KF3CT Assay for Monocyte Chemoattractant Protein 1 (MCP1/CCL2) Biomarker Activity (AID 2283073). Particulars: primary human keratinocytes with fibroblasts; actives raise or lower the signal. An outline of the steps: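 Biomarker MCP-1 is measured by ELISA in primary human keratinocytes co-cultured with foreskin fibroblasts, 24 h after chemical treatment; DMSO serves as the negative control and activity baseline.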

Read-out in experiment [14]: Matrix Metallopeptidase 9 (MMP9), MMP9 (gene 4318)
Nature of the experiment: BSK_KF3CT_MMP9: BioMAP Diversity Plus: KF3CT Assay for Matrix Metallopeptidase 9 (MMP9) Biomarker Activity (AID 2283074).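 On AC50: MMP9 protein level quantified by ELISA in the co-culture.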 As to conditions: primary human keratinocytes with fibroblasts; actives raise or lower the signal. An outline of the steps: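 Keratinocyte plus foreskin fibroblast human primary skin co-culture was dosed with chemical and MMP-9 was quantified by ELISA 24 h later. Bidirectional curve fitting used DMSO as negative control and activity baseline.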

Read-out in experiment [15]: urokinase plasminogen activator (uPA), PLAU (gene 5328)
Nature of the experiment: BSK_KF3CT_uPA: BioMAP Diversity Plus: KF3CT Assay for urokinase plasminogen activator (uPA) Biomarker Activity (AID 2283075). As to conditions: primary human keratinocytes with fibroblasts; actives raise or lower the signal. An outline of the steps:
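Human keratinocyte plus foreskin fibroblast primary co-culture exposed to chemical for 24 h. uPA levels were quantified by ELISA, and activity was fitted bidirectionally against a DMSO negative-control baseline.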

Read-out in the next experiment: CD40, CD40 (gene 958)
Description: BSK_LPS_CD40: BioMAP Diversity Plus: LPS Assay for CD40 Biomarker Activity (AID 2283076). Particulars: primary human HUVEC with PBMC; actives raise or lower the signal. An outline of the steps:
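Using a multiplexed primary human co-culture (umbilical vein endothelium plus PBMC), CD40 was read by ELISA 24 h after dosing, with cytotoxicity tracked by sulforhodamine B staining of parallel cultures and activity fitted bidirectionally versus DMSO.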

Read-out in experiment [16]: E-selectin (Homo sapiens) (UniProt P16581)
Nature of the experiment: BSK_LPS_Eselectin: BioMAP Diversity Plus: LPS Assay for Eselectin Biomarker Activity (AID 2283077). Particulars: primary human HUVEC with PBMC; actives raise or lower the signal. An outline of the steps: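 Dose chemical onto LPS-driven HUVEC/PBMC co-culture; after 24 h, run ELISA for E-selectin; fit up- and down-going responses relative to DMSO control.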

Read-out in experiment [17]: Interleukin-8 (IL8), CXCL8 (gene 3576)
Nature of the experiment: BSK_LPS_IL8: BioMAP Diversity Plus: LPS Assay for Interleukin-8 (IL8) Biomarker Activity (AID 2283078). As to conditions: primary human HUVEC with PBMC; actives raise or lower the signal. An outline of the steps:
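In this LPS system, chemical-treated human umbilical vein endothelium/PBMC co-cultures were harvested at 24 h for IL-8 ELISA.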

Experiment [18] is described as follows: BSK_LPS_SRB: Viability Assessment in the BioMAP Diversity Plus: LPS Assay (AID 2283079).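 Further: total protein by sulforhodamine B absorbance as a cytotoxicity measure; measured one day after compound addition.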 Particulars: primary human HUVEC with PBMC. An outline of the steps: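 Cytotoxicity endpoint in human endothelial–PBMC co-culture: 24 h exposure, then SRB (0.1%) staining, 560 nm read.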
Read-out in experiment [19]: Interleukin-1 alpha (IL1a), IL1A (gene 3552)
Description: BSK_LPS_IL1a: BioMAP Diversity Plus: LPS Assay for Interleukin-1 alpha (IL1a) Biomarker Activity (AID 2283080). Particulars: primary human HUVEC with PBMC; actives raise or lower the signal. An outline of the steps:
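Primary human HUVEC and PBMC co-culture stimulated with LPS is dosed and harvested at 24 h. Both increases and decreases in ELISA-measured IL-1a are scored relative to DMSO.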

The structures appear in SMILES notation. Active and inactive are the calls of the source. How the source made its calls: active means hit-call score of the fitted dose curve at least 0.9, where 1 is the maximum; inactive means score below 0.9.

Chain of E-selectin (Homo sapiens) (P16581 whole entry, looked up): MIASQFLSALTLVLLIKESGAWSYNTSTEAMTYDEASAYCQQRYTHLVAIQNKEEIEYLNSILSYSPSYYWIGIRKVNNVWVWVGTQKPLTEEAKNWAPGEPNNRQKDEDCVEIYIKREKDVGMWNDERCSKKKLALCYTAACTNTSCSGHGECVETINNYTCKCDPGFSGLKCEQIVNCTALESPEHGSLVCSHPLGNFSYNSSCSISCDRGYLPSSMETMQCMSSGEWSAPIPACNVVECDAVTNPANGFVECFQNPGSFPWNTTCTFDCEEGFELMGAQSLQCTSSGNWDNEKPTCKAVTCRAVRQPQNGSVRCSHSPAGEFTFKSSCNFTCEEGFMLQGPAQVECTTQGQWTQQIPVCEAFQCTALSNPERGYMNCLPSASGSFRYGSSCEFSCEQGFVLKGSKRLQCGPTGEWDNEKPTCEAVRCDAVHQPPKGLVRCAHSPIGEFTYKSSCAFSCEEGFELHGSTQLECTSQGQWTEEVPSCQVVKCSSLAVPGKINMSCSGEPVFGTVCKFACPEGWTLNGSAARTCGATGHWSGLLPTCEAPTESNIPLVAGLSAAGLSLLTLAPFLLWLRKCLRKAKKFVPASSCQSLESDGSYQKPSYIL

Consider `CC(=O)Nc1ccccc1O`, for which the outcome in experiment [1], in experiment [2], in experiment [3], in experiment [4], in experiment [5] and in experiment [6] was inactive. Besides, the result in [7], in experiment [8], in [9], in [10], in [11] and in experiment [12] was inactive. For the same compound, the outcome in [13] was “inactive”; in [14], “inactive”; in experiment [15], “inactive”; with CD40, CD40 (gene 958), “inactive”; in [16], “inactive”; in [17] it was “inactive”. Also, the outcome in experiment [18] and in experiment [19] was inactive.

As usually defined, the AC50 is the concentration giving half of the maximal activity seen. With `CC1CCC(C(C)CS)CC1S` (stereo not given), the AC50 in [1] was 7.28 µM (active); in experiment [2] it was 6.08 µM (active); in experiment [3], 7.33 µM (active); in [4], 9.03 µM (active); in experiment [5], 2.78 µM (active); in [7], 35.5 µM (active). Also, the AC50 in experiment [8] is 20 µM (active); in [9] it was 13.8 µM (active); in experiment [10], 30.2 µM (active); in experiment [11] it was 5.83 µM (active); in experiment [12], 7.37 µM (active); in [13], 20 µM (active). Further, the AC50 was 24 µM (active) in experiment [14]; 33.7 µM (active) in experiment [15]; 20 µM (active) in the experiment with CD40, CD40 (gene 958); 34.6 µM (active) in experiment [16]; 29.4 µM (active) in experiment [18]; 36.3 µM (active) in experiment [19]. For the same compound, the outcome in experiment [6] and in experiment [17] was inactive.

On to `CCCCC(CC)COCCC#N` (stereo not given), for which the outcome in experiment [1], in experiment [3], in experiment [4], in experiment [6], in experiment [7] and in [9] was inactive. Moreover, the result in [10], in experiment [11], in experiment [12], in [13], in [14] and in experiment [15] was inactive. Also, the outcome with CD40, CD40 (gene 958) is “inactive”; in [16] it was “inactive”; in experiment [17], “inactive”; in experiment [18], “inactive”; in [19] it was “inactive”. Also, the AC50 is 20 µM (active) in experiment [2], 7.05 µM (active) in experiment [5] and 5.08 µM (active) in experiment [8].

(Values after PubChem BioAssay (EPA / NIEHS).)
